This is a sample that favours compounds with a hit; in the whole collection about 12% have one here.
HP1b binding inh – blocks HP1-beta chromodomain binding to methylated histone tails; P83916; AlphaScreen HP1-beta / biotin-H3K9me3 peptide binding; Potency, µM (top dose mostly 114 µM), inactives show top-dose activity change, negative = inhibition, most hits filed as inhibitors; hit rate 0.56% among 390,000; AID 540317; further: nearly all actives have a fitted effect of over 70% in size
Target sequence (P83916 whole entry, looked up): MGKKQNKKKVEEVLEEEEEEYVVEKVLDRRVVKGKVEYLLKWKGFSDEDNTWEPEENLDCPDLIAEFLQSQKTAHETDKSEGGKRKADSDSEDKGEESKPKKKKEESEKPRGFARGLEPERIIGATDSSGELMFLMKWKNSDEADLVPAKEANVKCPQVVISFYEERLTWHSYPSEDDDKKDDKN
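AlphaScreen: HP1-beta (50 nM) preformed 30 min with biotin-H3(1-18)K9me3 peptide (50 nM) in PBS pH 7.4, 0.01% Tween-20. Compound added for 30 min at RT, then streptavidin donor/nickel chelate acceptor beads (10 ug/mL) for 30 min.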
Sfp PPTase inh – inhibitors of Bacillus subtilis Sfp phosphopantetheinyl transferase; Biochemical Sfp PPTase activity, qHTS; hit rate 3.5% among 310,000; Potency, µM, without a hit: largest response in the series, negative = inhibition, most hits filed as inhibitors;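 further: the enzyme is Sfp with the accession as filed and its product quenches rhodamine fluorescence; 0% = enzyme reaction without inhibitor and -100% = no enzyme wells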
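Fluorescence-quenching assay with 15 nM Sfp, 5 uM rhodamine-CoA and 12.5 uM BHQ-2-labelled ybbR peptide in pH 7.6 Hepes/MgCl2 buffer. Enzyme was pre-incubated with compound for 15 min at room temperature. Rate was taken from the 30-min fluorescence change (525/598 nm).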
G9a inh – inhibitors of human histone lysine methyltransferase G9a; G9a H3K9 monomethylation, AlphaScreen, 2 h; Potency, µM (series often up to 102 µM), for inactives: at the top dose activity, negative = inhibition, actives largely listed as inhibitors; hit rate 8.8% among 350,000; AID 504332; further: on the % scale 0 is the no-effect control and ±100 the full control effect; nearly all actives have a fitted effect of over 75% in size
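Using a bead-based AlphaScreen, monomethylated H3K9 product from 2 h room-temperature reactions (G9a 20 nM, peptide 500 nM, SAM 20 uM) was detected with 0.5 ug/mL rabbit anti-H3K9me1 antibody.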
TDP1 inh – TDP1 (human) enzyme inhibition; Q9NUW8; recombinant TDP1, AlphaScreen DNA substrate cleavage; Potency, µM (highest dose often 130 µM), for the others: top-dose activity change, negative = inhibition, actives largely listed as inhibitors; hit rate 0.28% among 350,000; AID 485290; further: on the % scale 0 is the no-effect control and ±100 the full control effect; nearly all actives have a fitted effect of over 40% in size
Target sequence (Q9NUW8 whole entry, looked up): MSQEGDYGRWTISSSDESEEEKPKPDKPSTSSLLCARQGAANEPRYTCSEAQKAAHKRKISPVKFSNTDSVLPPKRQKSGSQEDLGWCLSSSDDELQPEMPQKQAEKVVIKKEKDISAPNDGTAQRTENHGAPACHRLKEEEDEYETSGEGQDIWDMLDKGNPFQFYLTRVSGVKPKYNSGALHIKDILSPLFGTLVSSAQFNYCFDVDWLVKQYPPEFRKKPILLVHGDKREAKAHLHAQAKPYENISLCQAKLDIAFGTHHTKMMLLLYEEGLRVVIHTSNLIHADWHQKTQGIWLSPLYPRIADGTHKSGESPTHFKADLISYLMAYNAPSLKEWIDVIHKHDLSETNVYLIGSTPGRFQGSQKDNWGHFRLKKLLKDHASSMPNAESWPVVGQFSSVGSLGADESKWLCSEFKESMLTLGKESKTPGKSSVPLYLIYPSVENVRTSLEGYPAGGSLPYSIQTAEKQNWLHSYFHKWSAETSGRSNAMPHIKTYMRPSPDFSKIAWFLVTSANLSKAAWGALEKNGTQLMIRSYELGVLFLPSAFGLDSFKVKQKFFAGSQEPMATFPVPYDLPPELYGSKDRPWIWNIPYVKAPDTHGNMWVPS
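Signal: AlphaScreen proximity between streptavidin donor and anti-FITC acceptor beads on intact substrate. Reaction: Tdp1 1 nM, substrate 15 nM final, 5 min RT after 15 min compound preincubation.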
BAZ2B block – inhibitors of human BAZ2B bromodomain. Q9UIF8. AlphaScreen BAZ2B-H3K14Ac peptide displacement. Potency, µM (top dose mostly 114 µM), inactives show at the highest dose activity change, negative = inhibition, actives largely listed as inhibitors. hit rate 4.4% among 360,000. AID 504333; further: on the % scale 0 is the no-effect control and ±100 the full control effect; nearly all actives have a fitted effect of over 60% in size
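Multi-concentration screen (max 110 uM) measuring displacement of acetylated histone H3 peptide from BAZ2B by AlphaScreen, using 50 nM protein, 50 nM peptide and 10 ug/mL streptavidin donor plus Ni-chelate acceptor beads.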
JMJD2A Tudor – JMJD2A Tudor domain (human) inhibition; hit rate 4.4% among 390,000; Potency, µM (titrated, usually from 114 µM), for inactives: at the top dose activity change, negative = inhibition, actives largely listed as inhibitors; AlphaScreen JMJD2A-Tudor / H3K4me3 peptide binding; O75164; further: on the % scale 0 is the no-effect control and ±100 the full control effect; nearly all actives have a fitted effect of over 50% in size
Active calls of the source: *; ? = inconclusive; nt = not tested or not shown; [ ] = another dose, or the depositor's remark. The call rests on the fitted dose curve; in most records, active means well fitted curve in the direction sought with a large enough effect; inconclusive means small, poorly fitted or top-dose-only effect, or another doubt; inactive means no such curve, though single readings can be large; an effect the other way counts as inactive or inconclusive. Potency means the concentration at half of the fitted maximal effect.

SMILES	HP1b binding inh	Sfp PPTase inh	G9a inh	TDP1 inh	BAZ2B block	JMJD2A Tudor
O=C(Cc1nc2ccccc2[nH]1)c1ccc(Cl)cc1	18.2%	15.8%	4.3%	-13.3%	-2.9%	-18.7%
COc1ccc(N2CCN(c3csc4ccc(Cl)cc4c3=O)CC2)cc1	-12.8%[57 µM]	nt	-50.7%[59 µM]	7.7%	50.1µM*	?
COc1cccc(/C=C2\CC(C)Cc3c2nc2ccccc2c3C(=O)O)c1OC (stereo unspecified)	44.2%	31.6µM*	50.1µM*	4.5%	-13.4%	9.5%
CCOc1ccccc1NC(=O)Cn1c(=O)n(C(C)C)c(=O)c2oc3ccccc3c21	47.0%	nt	3.9%[59 µM]	5.1%	-30.5%	9.9%
COc1ccccc1CNC(=O)[C@H](Cc1c[nH]c2ccccc12)NC(=O)[C@@H]1Cc2ccccc2CN1	26.1%	22.9%	12.6µM*	nt	?	-27.2%
COc1cccc(CNc2ccc3[nH]c(=O)[nH]c3c2)c1OCc1ccccc1F	31.6µM*	-12.5%	44.7µM*	12.5%	28.2µM*	44.7µM*
Nc1c(Cl)ncnc1Nc1ccc(C(=O)O)cc1	28.5%	nt	nt	nt	nt	12.6µM*
S=c1[nH]nc(-c2cc(-c3ccccc3)n[nH]2)n1/N=C/C=C/c1ccco1	?	15.8µM*	1.78µM*	1.2%	?	?
NOCc1ccccc1	nt	-13.5%	nt	-2.3%	nt	nt
CC1Cc2ccccc2N1CC(=O)Nc1ccc(S(=O)(=O)N(C)C)cc1 (stereo unspecified)	28.5%	-28.9%	?	6.2%	?	-22.1%
CC(=O)NCC1CCCN(Cc2cn(-c3ccccc3F)nc2-c2cc(C)sc2C)C1 (stereo unspecified)	14.4%	-0.4%	nt	2.6%	-9.3%	-23.9%
CCC(C)(C)c1nnc(NC(=O)CCC2CCCCC2)s1	33.6%	nt	nt	nt	nt	-4.4%
S=c1[nH]nc(-c2cccs2)n1Cc1ccccc1	-30.0%	2.3%	?	8.2%	-32.9%	?
O=C1C(Cl)=C(Nc2ccc3cn[nH]c3c2)C(=O)c2ccccc21	15.8µM*	8.91µM*	-151.8%[59 µM]	8.8%	8.91µM*	14.1µM*
O=C(O)CCc1ccc(-c2ccc(Cl)cc2)n1CC(=O)O	24.9%	-18.1%	44.7µM*	-1.9%	-32.4%	?
CC1=C(C(=O)OCc2ccccc2)C(c2cccc([N+](=O)[O-])c2)NC(=O)N1C (stereo unspecified)	3.3%	3.2%	nt	8.0%	2.6%	?
NS(=O)(=O)c1ccc(NC(=O)NC2CCCCC2)cc1	40.0%	-6.0%	1.0%	0.0%	4.6%	-7.6%
O=C1C(NS(=O)(=O)c2cccs2)=C(N2CCOCC2)C(=O)c2ccccc21	?	1.4%	39.8µM*	4.8%	39.8µM*	?
COc1ccc(CNS(=O)(=O)c2ccc(-n3cnnn3)c(OC)c2)cc1	-12.9%	4.5%	50.1µM*	8.1%	2.9%	-1.4%
Cc1ccc(NC(=S)N(CCCN2CCOCC2)Cc2ccco2)cc1	26.1%	-29.4%	39.8µM*	2.5%	-14.4%	-5.6%
CCCCn1c(=O)c2ccccc2n2c(=S)[nH]nc12	-19.3%	?	1.26µM*	15.2%	?	3.55µM*
CCN1C(=O)/C(=C\c2ccncc2)SC1=S	-25.1%[57 µM]	-4.8%	-4.3%[12.7 µM]	3.8%	?	?
Cc1cccc(C(=O)NC2CCN(C(=O)Nc3ccc(F)cc3)CC2)c1	-4.9%	10.6%	79.4µM*	3.5%[0.0935 µM]	-2.1%	-1.4%
COc1ccc(Cl)cc1NC(=O)C1CSC(c2ccncc2)=N1 (stereo unspecified)	19.3%	?	11.2µM*	-6.6%	-20.4%	-14.3%
Cc1ccc(CN2CCN(/N=C/c3sccc3C)CC2)c(C)c1	?	-15.3%	44.7µM*	8.1%	28.2µM*	22.4µM*
SMILES	HP1b binding inh	Sfp PPTase inh	G9a inh	TDP1 inh	BAZ2B block	JMJD2A Tudor
C=CCn1c(-c2csc3ccccc23)n[nH]c1=S	-7.6%	-5.6%	?	3.8%	-5.0%	17.8µM*
CCSC(C)CC1CC(=O)CC(=O)C1 (stereo unspecified)	22.0%	-6.0%	56.2µM*	-5.8%	-4.6%	-15.6%
COc1ccc(C2/C(=C(\O)c3ccc4c(c3)OCCO4)C(=O)C(=O)N2Cc2cccnc2)cc1OC (stereo unspecified)	8.6%	4.2%	?	3.6%	-29.9%	-22.8%
O=C(NC(=S)Nc1ccccc1O)c1ccc(Cl)cc1Cl	3.3%	8.2%	?	2.4%	-38.0%	-35.7%
Cn1ccnc1SCC(=O)Nc1sccc1C#N	11.8%	79.4µM*	-0.8%	-1.1%	-36.4%	-25.8%
O=C(Cn1cnc([N+](=O)[O-])n1)N/N=C/c1ccccc1O	49.6%	27.4%	95.2%[59 µM]	6.7%	14.1µM*	?
CC(=O)Oc1c(-c2ccc(Br)o2)oc2ccccc2c1=O	29.1%	2.1%	?	3.7%	-18.3%	-9.6%
COc1ccc(C(c2nnnn2Cc2ccccc2)N2CCN(C(=O)c3ccco3)CC2)cc1 (stereo unspecified)	27.1%	4.3%	56.2µM*	3.9%	-33.8%	-2.7%[11.4 µM]
CN(C)CCn1c2c(c(SCC(=O)Nc3ccc4c(c3)OCCO4)nc1=O)CCCC2	14.6%	nt	?	1.2%	6.7%	-20.0%
COc1ccc(C(=O)NCCS(=O)(=O)NC2CCCC2)cc1	32.1%	nt	-17.9%	6.6%	8.6%	-10.8%
O=C(/C=C\c1ccc(O)c(O)c1)O[C@@H](Cc1ccc(O)c(O)c1)C(=O)O	nt	50.1µM*	nt	nt	nt	nt
CCOC(=O)c1cc2c(ccn2C)n1CC(=O)N1CCC(Cc2ccccc2)CC1	?	-15.0%	39.8µM*	11.7%	25.1µM*	35.5µM*
CCOC(=O)CSC1=C(C#N)C(c2ccccc2OCC)C(C#N)C(=O)N1 (stereo unspecified)	19.0%	?	?	6.7%	-24.9%	-25.1%
c1ccc(-[n+]2nc(Nc3cccc4ccccc34)sc2-c2c3ccccc3cc3ccccc23)cc1	?	nt	25.8%[2.33 µM]	11.6%	3.55µM*	2.51µM*
COc1cccc(CSc2nc3n(n2)C(c2ccc(C(=O)O)cc2)C(C(=O)Nc2ccccc2)=C(C)N3)c1 (stereo unspecified)	25.0%	nt	-3.2%[59 µM]	nt	-14.8%	-29.3%
CC(=O)NN1C(=O)/C(=C\c2ccc(C)cc2)SC1=S	22.4%	9.9%	15.3%[59 µM]	-3.9%	-3.6%	-2.6%
S=c1[nH]nc(-c2ccco2)n1/N=C/C=C/c1ccco1	?	-41.6%	1.41µM*	-4.7%	?	3.55µM*
COc1ccc(C(=O)O)cc1COc1ccc(NC(C)=O)cc1	nt	nt	nt	-6.7%	nt	-2.0%
CCCCN1Cc2c(nc3cc(-c4ccco4)[nH]n3c2=O)C1=O	57.3%	10µM*	?	0.0%	?	-17.2%
CCOC(=O)c1sc2ccccc2c1S(=O)(=O)Nc1ccc(N(C)C)cc1	-25.4%	nt	8.91µM*	16.2%	20µM*	12.6µM*
O=[N+]([O-])c1ccc2nc(-c3ccncc3)[nH]c2c1	50.9%	5.8%	?	-1.3%	-0.9%	-6.3%

Screening results from PubChem.
